# Test results from PubChem BioAssay (NCATS).
# “And” between values parts separate entries of the source, which are not always exact repeats. Identical values can stand only once. Inconclusive results are not listed. Values without a mark were called inactive. The source made the active and inactive calls. The call rests on the fitted dose curve; in most records, active means well fitted inhibition curve with a large enough effect; inconclusive means small, poorly fitted or top-dose-only effect; inactive means flat fitted curve, though single readings scatter.
# Assays:
# CRL-7250 = normal cell line; assay: Cytotoxic Profiling of Annotated Libraries Using Quantitative High-Throughput Screening (AID 1296008); conditions: Five cell lines viability, CellTiter-Glo ATP luminescence, 48-72 h; max response: stronger effect = lower value; further: potency means the concentration at half of the fitted maximal effect; on max response: on the % scale 0 is the no-effect control and ±100 the full control effect
# Outline: (§1)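 Compounds were pin-transferred onto cells and incubated 48 or 72 hr at 37 degree Celsius, 95% humidity. CellTiter-Glo was added, plates sat 10 min at room temperature, then ATP-coupled luminescence was imaged as the viability read-out.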
# HEK293 = assay: as above; conditions: Five cell lines viability, CellTiter-Glo ATP luminescence, 48-72 h; max response: stronger effect = lower value
# Outline: as §1
# HaCat [1] = assay: as above; conditions: Five cell lines viability, CellTiter-Glo ATP luminescence, 48-72 h; max response: stronger effect = lower value
# Outline: as §1
# NIH3T3 = assay: as above; conditions: Five cell lines viability, CellTiter-Glo ATP luminescence, 48-72 h; max response: stronger effect = lower value
# Outline: as §1
# HACAT [2] = assay: qHTS assay to identify novel small-molecules to repurpose for Merkel cell carcinoma treatment (AID 1296009); conditions: MCC and control cell lines, CellTiter-Glo viability, 72 h; at 44.8 µM (top of the series) unless noted
# Outline: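 Viability readout: ATP luminescence (CellTiter-Glo) after 72 hr drug exposure at 37 degree celsius. Dose-response format was 8 points for NPC and 11 points for MIPE; data normalized to in-plate controls.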
# KB-3-1 = assay: Cytotoxic Profiling of Annotated Libraries Using Quantitative High-Throughput Screening (AID 1296008); conditions: Five cell lines viability, CellTiter-Glo ATP luminescence, 48-72 h; max response: stronger effect = lower value; further: potency means the concentration at half of the fitted maximal effect; on max response: on the % scale 0 is the no-effect control and ±100 the full control effect
# Outline: as §1
# Further: nearly all actives have a fitted effect of over 60% in size.
smiles,measurement,setting,value
CC(C)C[C@@H]1NC(=O)[C@@H]2C[C@@]34C[C@@H]5[C@@]6(C)CCCC(C)(C)C6CC[C@@]5(C)N(c5ccccc53)[C@H]4N2C1=O (stereo not given in full),Potency,CRL-7250,0.502 µM (active)
same,Potency,HEK293,0.796 µM (active)
same,outcome,HaCat [1],inactive
same,max response,NIH3T3,-3.44%
same,outcome,HACAT [2],inactive [at 17.4 µM]
CCCCC1CCN(CCCN2C(=O)CCc3ccccc32)CC1,max response,CRL-7250,-13.3%
same,Potency,HEK293,18.4 µM (active)
same,max response,HaCat [1],-2.1%
same,max response,NIH3T3,-7.86%
COC(C)(C)CCn1nc(Nc2c(C)cccc2C)c2cnc(Nc3ccc(OCCN4CCCC4)c(F)c3)nc21,Potency,CRL-7250,1.16 µM (active)
same,Potency,HEK293,7.31 µM (active)
same,Potency,HaCat [1],1.3 µM (active)
same,Potency,NIH3T3,0.411 µM (active)
N#Cc1ccnc(Nc2cc(C3CCN(C4COC4)CC3)cc(N3CCC(F)(F)C3)n2)c1,Potency,CRL-7250,11.7 µM (active)
same,Potency,HEK293,8.31 µM (active)
same,Potency,HaCat [1],23.4 µM (active)
same,Potency,NIH3T3,20.9 µM (active)
CN1C(=O)c2sccc2N(C)c2nc(Nc3ccc(S(N)(=O)=O)cc3)ncc21,Potency,CRL-7250,7.41 µM (active)
same,Potency,HEK293,11.7 µM (active)
same,Potency,HaCat [1],18.6 µM (active)
same,Potency,NIH3T3,16.6 µM (active)
Cc1nc(-c2cn3c(n2)-c2ccc(-c4cnn(C(C)(C)C(N)=O)c4)cc2OCC3)n(C(C)C)n1,max response,CRL-7250,4.52%
same,Potency,HEK293,6.51 µM (active)
same,Potency,HaCat [1],2.91 µM (active)
same,Potency,NIH3T3,5.17 µM (active)
COc1cc(C[C@H]2C(=O)OC[C@@H]2Cc2ccc(OC)c(OC)c2)ccc1O,Potency,CRL-7250,0.508 µM (active)
same,Potency,HEK293,1.01 µM (active)
same,outcome,HaCat [1],inactive
same,max response,NIH3T3,-24.5%
same,outcome,HACAT [2],inactive
COc1cc(Br)c(S(=O)(=O)Nc2ccc(Cl)c(O[C@@H]3CCN(C)C3)c2)cc1OC,outcome,CRL-7250,inactive
same,Potency,HEK293,7.31 µM (active)
same,outcome,HaCat [1],inactive
same,max response,NIH3T3,-15.8%
same,outcome,HACAT [2],inactive
CC1(C(=O)Nc2ccc(F)nc2)CCCN1c1nc(Nc2cc(C3CC3)[nH]n2)c2cccn2n1 (stereo not given),Potency,CRL-7250,8.2 µM (active)
same,Potency,HEK293,5.17 µM (active)
same,Potency,HaCat [1],2.06 µM (active)
same,Potency,NIH3T3,4.61 µM (active)
Cc1cc(-c2ncc(-c3cccnc3)cc2/C=C/c2ccccc2)cnc1-c1cccnc1,outcome,CRL-7250,inactive
same,Potency,HEK293,2.59 µM (active)
same,outcome,HaCat [1],inactive
same,max response,NIH3T3,3.84%
same,outcome,HACAT [2],inactive
CC(=O)O[C@@H]1C[C@@]23C[C@@]24CC[C@H](O[C@@H]2OC[C@H](O)[C@H](O)[C@H]2O)C(C)(C)[C@@H]4CC[C@H]3[C@]2(C)[C@@H](O)C34O[C@H](C[C@@H](C)[C@@H]3[C@@]12C)[C@@H](C(C)(C)O)O4,max response,CRL-7250,4.08%
same,max response,HEK293,-6.78%
same,outcome,HaCat [1],inactive
same,max response,NIH3T3,2.71%
same,outcome,HACAT [2],inactive
CC(=O)OC(C)(C)/C=C/C(=O)[C@](C)(O)[C@H]1C(O)C[C@@]2(C)[C@@H]3CC=C4[C@@H](C=C(O[C@@H]5O[C@H](CO)[C@@H](O)[C@H](O)[C@H]5O)C(=O)C4(C)C)[C@]3(C)C(=O)C[C@]12C (stereo not given in full),outcome,CRL-7250,inactive
same,max response,HEK293,-18.4%
same,outcome,HaCat [1],inactive
same,outcome,NIH3T3,inactive
same,outcome,HACAT [2],inactive [at 17.4 µM]
COc1cc(-c2cn(C3CCc4c(F)cccc4N(CC(F)(F)F)C3=O)nn2)ccc1-n1cnc(C)c1 (stereo not given),max response,CRL-7250,-13.5%
same,max response,HaCat [1],-32.4%
same,max response,KB-3-1,-16.9%
C=C1CC2OC(=O)C(=C)C2C(OC(=O)/C(C)=C\C)CC2(C)OC1=CC2=O (stereo not given),Potency,CRL-7250,14.3 µM (active)
same,Potency,HEK293,2.86 µM (active)
same,Potency,NIH3T3,12.8 µM (active)
C=C1C(=O)O[C@@H]2[C@H]1CC(=O)[C@H](C)[C@@](O)(C(=O)/C=C/C)[C@H]2OC(=O)C(C)CC (stereo not given in full),Potency,CRL-7250,7.18 µM (active)
same,Potency,HEK293,2.86 µM (active)
same,Potency,NIH3T3,4.04 µM (active)
CC1CCCC[C@H]2C(=O)C=C[C@H](O)[C@@H]2CC(=O)O1 (stereo not given in full),Potency,CRL-7250,8.2 µM (active)
same,Potency,HEK293,1.64 µM (active)
same,Potency,NIH3T3,18.4 µM (active)
COC1CC(O[C@H]2CC[C@]3(C)C4CC[C@]5(C)C(C6=CC(=O)OC6)=CCC56OC46CC[C@@H]3C2)OC(C)C1O[C@@H]1O[C@H](CO[C@@H]2O[C@H](CO)[C@@H](O)[C@H](O)[C@H]2O)[C@@H](O)[C@H](O)[C@H]1O (stereo not given in full),Potency,CRL-7250,1.55 µM (active)
same,Potency,HEK293,1.74 µM (active)
same,outcome,NIH3T3,inactive
COc1cc(C(N)=O)nc(-c2ccccn2)c1O,max response,CRL-7250,-12.9%
same,max response,HEK293,-3.89%
same,max response,NIH3T3,-4.41%
C=C1C(=O)O[C@@H]2C(OC(=O)/C(C)=C\C)/C(C)=C\C(=O)/C=C(\C)C[C@H](O)[C@@H]12 (stereo not given in full),Potency,CRL-7250,10.1 µM (active)
same,Potency,HEK293,2.55 µM (active)
same,Potency,NIH3T3,9.04 µM (active)
Cc1cccc(-c2[nH]ncc2-c2ccnc3ccccc23)n1,max response,CRL-7250,-17.2%
same,max response,HEK293,-23.7%
same,outcome,HaCat [1],inactive
same,outcome,HACAT [2],inactive
O=C1NC(=O)C(c2cnc3ccccn23)=C1c1cn2c3c(cc(F)cc13)CN(C(=O)N1CCCCC1)CC2,Potency,CRL-7250,46.1 nM (active) and 33.1 nM (active)
same,Potency,HEK293,0.295 µM (active)
same,outcome,HaCat [1],inactive
same,outcome,HACAT [2],inactive
Cc1cc2c(F)c(Oc3ncnn4cc(OCC(C)OC(=O)C(C)N)c(C)c34)ccc2[nH]1 (stereo not given),max response,CRL-7250,-5.94%
same,Potency,HEK293,6.51 µM (active)
same,outcome,HaCat [1],inactive
same,outcome,HACAT [2],inactive
COC1CC(O[C@H]2CC[C@]3(C)C4CC[C@@]5(C)C(=O)[C@]4(CC[C@@H]3C2)CC[C@@H]5C2=CC(=O)OC2)OC(C)C1OC1OC(COC2OC(CO)C(O)C(O)C2O)C(O)C(O)C1O (stereo not given in full),Potency,CRL-7250,1.55 µM (active)
same,Potency,HEK293,1.23 µM (active)
same,outcome,NIH3T3,inactive
